In PubChem BioAssay AID588674 (Broad Institute, 2011):
In all, about 360,000 compounds went through this assay and about 1,800 (0.5%) were called active. This is one part of a sample in which actives are shown more often than they occur. Values without a mark were called inactive.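 The calls were made as follows: active = mean inhibition of at least 75% with every replicate also reaching 75%; inconclusive = mean inhibition at least 75% but some replicate below; inactive = mean inhibition below 75%.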

Experiment: Shn3 3'UTR reporter decrease in osteoblasts – cell-based, Clone20 osteoblasts, firefly luciferase, set 2, Schnurri-3 inhibitor project, primary screen (AID 588674);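 also: 0% = median of neutral control wells and 100% = pilot-screen positive control compound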
Conditions: Clone20 osteoblast Shn3 3'UTR firefly luciferase, 24 h; at 12.5 µM; stronger effect = higher value
Compound O=C(NCCCN1CCCCC1)C1CCCN(c2ncnc3c2nc2n3CCCCC2)C1 (centres undefined) has an inhibition of 2.4%.
Compound O=C1CSC(c2ccc(Cl)cc2)N1 (centres undefined) has an inhibition of -10.9%.
CC(=O)Nc1ccc(C=CC(=O)c2ccc([N+](=O)[O-])cc2)cc1 gave an inhibition of 9.91%.
COc1cncc(-c2cnc3sc(NCCc4ccccn4)nn23)c1 showed an inhibition of 21.9%.
For Cc1ccc(S(=O)(=O)Nc2ccc3ncccc3c2)cc1, the inhibition was 86.6% (active).
In the case of CCOc1ccc(-n2c(SCC(=O)Nc3cc(C(=O)O)ccc3Cl)nc3ccccc3c2=O)cc1, the inhibition is reported as -1.51%.
Compound Cn1cc(CN2CCCC(CO)C2)c(-c2ccc(Oc3ccccc3)cc2)n1 (centres undefined) has an inhibition of 6.06%.
With Cc1ccccc1C(=O)NC(=S)Nc1ccc(N2CCN(C(=O)c3ccccc3)CC2)cc1 the inhibition was 88.5% (active).
With CCOC(=O)C(=Cc1ccccc1)C(=O)c1ccccc1 the inhibition was 40.1%.
For CC(C)OC(=O)c1ccc(NCc2cc(O)ccc2O)cc1Cl, the inhibition was 95.7% (active).
Compound Cn1c(CCNS(=O)(=O)c2ccc(F)cc2)nnc1SCc1cccnc1 has an inhibition of -8.53%.
COc1ccc(/C=C/C(=O)c2c(O)cc(OC)cc2OC)cc1 showed an inhibition of -43.5%.
With O=S1(=O)CC(N2CCN(c3ccccn3)CC2)CN1Cc1ccc(F)cc1 (centres undefined) the inhibition was 11.2%.
For COc1cc(F)ccc1-c1cc(C(=O)NCC2CCCCC2)[nH]n1, the inhibition was -10.1%.
For NS(=O)(=O)c1ccc(NC(=O)COC(=O)c2ccco2)cc1, the inhibition was 2.57%.
In the case of O=C1C(Cl)=C(Oc2ccccc2)C(=O)c2ccccc21, the inhibition is reported as 96.1% (active).
Compound O=C(NN=Cc1ccc2c(c1)CCC2)c1ccccc1O has an inhibition of -68.8%.
With COC(=O)CN1C(=O)C(C)(C)Oc2ccc(C(=O)Nc3cccc(OC)c3)cc21 the inhibition was 3.92%.
Compound CC1=NNC(=O)C1CCC(=O)N/N=C\c1cccc(Cl)c1 (centres undefined) has an inhibition of -5.12%.
CCN(CC)CCN(C(=O)c1ccc2c(c1)CCCC2)c1nc2c(OC)cccc2s1 gave an inhibition of 18.3%.
Compound Cn1c2c(c(=O)n(C)c1=O)C1c3ccccc3OCC1C(C)(C)O2 (centres undefined) has an inhibition of -0.463%.
In the case of CC1=CC(=O)C=CC1(C)C(Cl)(Cl)Cl (centres undefined), the inhibition is reported as 9.05%.
For O=S(=O)(Nc1ccc(Oc2ncccn2)c(Cl)c1)c1ccc(F)cc1, the inhibition was -28.6%.
For Cc1cccc(NC(=O)Cn2cc(C(=O)c3ccco3)c3ccccc32)c1, the inhibition was 76.4%.
Compound COc1ccc(NC(=O)C2Cc3c(-c4ccc5c(c4)OCO5)ccnc3O2)cn1 (centres undefined) has an inhibition of 15.8%.
For Fc1ccc2[nH]c3c(N4CCSCC4)ncnc3c2c1, the inhibition was 89.7% (active).
In the case of Cc1ccc(C)c(N2CCN(C(=O)CCCCCn3c(=S)[nH]c4ccc(N5CCOCC5)cc4c3=O)CC2)c1, the inhibition is reported as 87.2% (active).
For Nc1nonc1-n1nnc(C(=O)N/N=C\c2ccncc2)c1CN1CCCCC1, the inhibition was 10.4%.
Cc1ccc(S(=O)(=O)/N=C(/NC(=S)Nc2c(C)n(C)n(-c3ccccc3)c2=O)c2ccccc2)cc1 showed an inhibition of -6.62%.
CC(=O)Nc1ccc(SCC(=O)NC(=O)c2ccc(Cl)cc2)cc1 showed an inhibition of 5.11%.
With Cc1ccc(S(=O)(=O)N(C)C)cc1NC(=O)C1Cc2ccccc2CN1C(=O)c1ccco1 (centres undefined) the inhibition was -2.14%.
For O=C(CSc1nc2ccccc2c(=O)n1CCCO)N1CCc2ccccc21, the inhibition was 3.09%.
Compound COc1ccc(CCNC(=O)C(=O)NCC2CCNCC2)cc1OC has an inhibition of -3.81%.
Work on CCOc1c(Nc2cccc(Cl)c2)c(=O)c1=O yielded an inhibition of -16.6%.
Cc1cccc(CN2CCC(CNC(=O)Nc3ccc(F)c(Cl)c3)CC2)c1 showed an inhibition of 31.4%.
C/C(N)=C(/C#N)C(=O)COC(=O)C1CCN(C(=O)c2ccc(Cl)cc2)CC1 gave an inhibition of 3.42%.
With COc1ccc(OC)c(Nc2nc(-c3ccc(O)c(O)c3)cs2)c1 the inhibition was 97.4% (active).
In the case of Cc1cc(C)c(S(=O)(=O)N2CCCC2CNC(=O)c2ccc3c(c2)OCO3)c(C)c1 (centres undefined), the inhibition is reported as 7.24%.
For CN(C)C(=O)CCc1ccc2c3c([nH]c2c1)[C@]1(C)[C@@H](C(=O)N2CCOCC2)C[C@H](CC(=O)NCCc2ccccn2)C(=O)N1CC3, the inhibition was -11.8%.
O=C(c1ccccc1)N1CCN(c2ccc([N+](=O)[O-])c(NCc3ccco3)c2)CC1 gave an inhibition of 27.6%.
In the case of COc1ccccc1NC(=S)N1CCN(C(c2ccccc2)c2ccccc2)CC1, the inhibition is reported as 13.3%.
For COc1cc(C(O)c2nc(-c3cccc(C(=O)O)c3)cs2)ccc1F (centres undefined), the inhibition was -16.5%.
COc1ccccc1/C=C/C=N/n1c(-c2ccc(Cl)cc2Cl)n[nH]c1=S showed an inhibition of -1.5%.
Cc1cc2nc(-c3ccco3)c(Cc3cccc(F)c3)n2c(C)c1Br gave an inhibition of 54.3%.
For O=C(CCNS(=O)(=O)c1cccs1)N1CCN(c2ccc(F)cc2)CC1, the inhibition was -1.48%.
Cc1noc(C)c1S(=O)(=O)N(C)C[C@H]1Oc2c(NC(=O)Nc3ccc4c(c3)OCO4)cccc2C(=O)N([C@H](C)CO)C[C@@H]1C showed an inhibition of 17.8%.
For CSc1ccccc1NC(=O)c1ccc2c(c1)CCN2S(C)(=O)=O, the inhibition was -16.4%.
Work on CC1CC(NC(=S)N(C)C)CC(C)(C)C1 (centres undefined) yielded an inhibition of -11.6%.
Compound O=C(CSC1=NS(=O)(=O)c2cc(F)ccc2N1)Nc1ccccc1F has an inhibition of -17.3%.
With CCCCNc1nc2c(c(=O)n(C)c(=O)n2C)n1Cc1cccc(OC)c1 the inhibition was 86.7% (active).
With CNC(=O)c1cccc2nc3ccccc3nc12 the inhibition was -0.196%.
For C=C(C)C(=O)O[C@H]1C/C(C)=C\C(=O)/C=C(\C)[C@H](O)[C@@H]2OC(=O)C(=C)[C@@H]21, the inhibition was 87.7% (active).
CCOC(=O)C1=CCC(c2ccc(F)cc2)N(S(=O)(=O)c2ccc(C)cc2)C1 (centres undefined) showed an inhibition of 10.7%.
With CC(/C=C/C1(O)C(C)CC(=O)CC1(C)C)OC1OC(CO)C(O)C(O)C1O (centres undefined) the inhibition was -14.8%.
O=C(O)C(=Cc1ccc([N+](=O)[O-])cc1)CCc1ccccc1 gave an inhibition of -2.04%.
COc1ccc(CN2CCCC(CNC(=O)c3ccc(F)cc3)C2)cc1OC (centres undefined) showed an inhibition of 3.62%.
For CCOC(=O)C1=CC[C@@H](c2ccncc2)N(S(=O)(=O)c2ccc(C)cc2)C1, the inhibition was 4.63%.
With O=C(c1ccc(CS(=O)Cc2ccccc2Cl)o1)N1CCN(c2ccccc2)CC1 (centres undefined) the inhibition was -5.18%.
Cc1ccc(-c2nc3ccc(Cl)cn3c2Cc2ccccc2)cc1 showed an inhibition of -75.7%.
For COCCN(CCOC)c1nc(N)c2c(N)nc3c(c2c1C#N)CC(=O)N3Cc1ccc(Cl)cc1, the inhibition was -5.44%.
O=C(NC(=S)Nc1ccc(Br)cc1F)C1CCCCC1 showed an inhibition of -15.2%.
With O=C1C=C(c2ccnc3cc(Cl)ccc23)C[C@@H](c2ccc3c(c2)OCO3)C1 the inhibition was 85.5% (active).
CCCCc1ccc(NC(=S)N2CCCC(CO)C2)cc1 (centres undefined) showed an inhibition of -84.4%.
With COC(=O)CC(CC(=O)OC)n1cccc1 the inhibition was -11.6%.
Work on CNS(=O)(=O)c1cccc(C(=O)OCCCC(=O)c2ccccc2)c1 yielded an inhibition of 41.8%.
Work on C=CCSc1nc(N)cc(=O)[nH]1 yielded an inhibition of 15.2%.
For Cc1cc(C)cc(OCC(=O)Nc2ccc(S(=O)(=O)Nc3ccccn3)cc2)c1, the inhibition was 6.49%.
COc1ccc(CC(N)c2csc(NC(=O)Cc3ccccc3)n2)cc1 (centres undefined) gave an inhibition of -16.8%.
For O=C(CSc1nc(O)c(Cc2ccccc2)c(=O)[nH]1)Nc1nc2c(s1)CCCC2, the inhibition was 8.82%.
For O=C(NCCc1ccccc1)c1cccc(NC(=O)c2ccccc2)c1, the inhibition was -14.5%.
In the case of COc1cccc(/C=N/Nc2ncc(C(F)(F)F)cc2Cl)c1O, the inhibition is reported as 89.9% (active).
With COc1cc(NC(=S)N2CCCC(C)C2)cc(OC)c1OC (centres undefined) the inhibition was -25.8%.
CN(CC(=O)Nc1cccc(F)c1)C(=O)C1=COCCO1 showed an inhibition of -7.61%.
In the case of CC(=O)Nc1cccc(C(=O)OCC(=O)NCc2cc(C)c(O)c(C)c2)c1, the inhibition is reported as -47.1%.
For Cc1cc(N)n2nc(-c3ccc(C(C)(C)C)cc3)cc2n1, the inhibition was -5.54%.
Work on CC(=O)Nc1ccc(NC(=O)CC2CCCC2)cc1 yielded an inhibition of -25.4%.
COc1ccc2cc(C3=CC(=O)C[C@H](c4ccc5c(c4)OCO5)C3)ccc2c1 showed an inhibition of -45.2%.
For COc1ccc(NC(=O)/C(Cl)=C(/Cl)S(=O)Cc2ccc(C)cc2)cn1 (centres undefined), the inhibition was 96.6% (active).
In the case of CC(=O)N1CCCc2cc(S(=O)(=O)N3CCCC(C(=O)N4CCN(c5cccc(Cl)c5)CC4)C3)ccc21 (centres undefined), the inhibition is reported as 93% (active).
With O=C(CCS(=O)(=O)c1ccccc1)Nc1nc2c(s1)CCCC2 the inhibition was 84.1% (active).
Cc1ncoc1C(=O)NCCC(c1ccccc1)c1ccccc1 showed an inhibition of 17.9%.
O=C(NCc1cccs1)c1ccc2c(c1)ncn2C1CCCC1 gave an inhibition of -25.6%.
In the case of CC(=NNC(=S)N1CCCCCC1)c1ccccn1, the inhibition is reported as 95.3% (active).
In the case of O=C(Nc1cc2c3c(c1)C1CCCC1CN3CC1CCCC21)c1ccc([N+](=O)[O-])cc1 (centres undefined), the inhibition is reported as 88.9% (active).
For Cc1ccc(NC(=O)CN(C)CC(=O)Nc2cccc(F)c2)cc1[N+](=O)[O-], the inhibition was 90.8% (active).
Compound CN1OC[C@@H]2CN(C(=O)c3cccc4ccccc34)[C@H](c3ccc(N4CCCCC4)cc3)C[C@@H]21 has an inhibition of -9.07%.
With O=C1/C(=C\c2ccc([N+](=O)[O-])cc2)CS(=O)(=O)C/C1=C/c1ccc([N+](=O)[O-])cc1 the inhibition was 96.5% (active).
O=C(CNCc1ccc(Cl)cc1)Nc1cccc(C(=O)O)c1 showed an inhibition of -8.08%.
Work on COc1ccc(SCc2noc(C(=O)NCC3CCCO3)c2C(=O)O)cc1 (centres undefined) yielded an inhibition of 5.13%.
Work on CC(CN1CCCCC1)OC(=O)c1ccccc1Cl (centres undefined) yielded an inhibition of -3.13%.
For NS(=O)(=O)c1ccc(CNC(=S)NC(=O)c2ccco2)cc1, the inhibition was 93.5% (active).
With O=C(CSc1c2c(nc3ccc(Cl)cc13)CCCC2)NCc1ccco1 the inhibition was 89.8% (active).
O=C(CSc1nnnn1-c1ccccc1)NCc1ccco1 showed an inhibition of 4.12%.
For Cn1c(=O)c2c(nc(NCCNC(=O)c3ccco3)n2Cc2ccccc2F)n(C)c1=O, the inhibition was 12.8%.
